Results as given in the supplement of paper PMC10849652.
About 7,900 targets were measured; listed, in parts, are those with a hit and a random draw of the rest. About 0.6% of all pairs of compound and target were hits.

Legend:
Test in all cases: log2 fold change, soluble protein after heating vs DMSO (PISA); higher = thermal stabilisation; K562 cells, 10 uM, 30 min; active = over 0.2 and 3.5 SD of the protein, either way, in both replicates (recomputed)
erlotinib = compound: C#Cc1cccc(Nc2ncnc3cc(OCCOC)c(OCCOC)cc23)c1 [erlotinib]
Summary of the method: (§1)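 Soluble protein was defined as the supernatant after 21,000xg for 90 min. It came from K562 cells at 2×10^6 cells/mL given 10 μM compound for 30 min, heated in aliquots for 3 min across 48°C-58°C, pooled, and extracted in PBS with 0.5% NP-40 at 4°C, and was quantified by TMTpro 16plex LC-MS/MS with equalised channel sums. Thermal stability against control samples, from duplicates, is reported as log2 fold change.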

[1] = compound: C/C(=N\NC(=O)C1=CC(=CC=C1)S(=O)(=O)N2CCOCC2)/C3=C(C=CC(=C3)Cl)O
Summary of the method: as §1

[2] = compound: C1=CC(=C(C=C1Cl)C2=NC3=NC=CN=C3C(=N2)NC4=CC=NC=C4)F
Summary of the method: as §1

[3] = compound: C1=CC(=CC=C1C2=NC3=C(N2)C=C(C=C3)C(=O)N)OC4=CC=C(C=C4)Cl
Summary of the method: as §1

[4] = compound: C1=CC2=C(C=CC(=C2)/C=C\3/C(=O)NC(=NCC4=CC=CS4)S3)N=C1
Summary of the method: as §1

[5] = compound: C1=CC2=NC=CN=C2C=C1/C=C/3\C(=O)NC(=O)S3
Summary of the method: as §1

[6] = compound: C1=CC=C(C=C1)C2=NC(=C(N2)C3=CC=NC=C3)C4=CC(=C(C=C4)Cl)O
Summary of the method: as §1

[7] = compound: C1=CC=C2C(=C1)C3=NNC4=CC=CC(=C43)C2=O
Summary of the method: as §1

[8] = compound: C1CCN(C1)C(=O)NC2=CC=CC(=C2)NC3=NC=C(C(=N3)NCCC4=CN=CN4)Br
Summary of the method: as §1

[9] = compound: C1CN(CCC1(CC2=CC=C(C=C2)Cl)N)C3=NC=NC4=C3C=CN4
Summary of the method: as §1

UniProt P53597, sequence (P53597 whole entry, looked up): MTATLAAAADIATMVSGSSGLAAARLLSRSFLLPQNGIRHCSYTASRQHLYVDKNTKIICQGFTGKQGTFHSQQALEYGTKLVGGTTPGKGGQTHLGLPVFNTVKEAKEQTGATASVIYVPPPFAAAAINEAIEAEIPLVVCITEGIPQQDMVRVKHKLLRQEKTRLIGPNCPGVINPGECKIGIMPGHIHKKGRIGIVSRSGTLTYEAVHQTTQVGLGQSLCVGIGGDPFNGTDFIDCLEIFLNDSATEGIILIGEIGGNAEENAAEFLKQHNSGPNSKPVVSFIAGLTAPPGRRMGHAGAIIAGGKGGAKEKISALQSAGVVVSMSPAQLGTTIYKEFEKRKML
UniProt Q96BW9, sequence (Q96BW9 whole entry, looked up): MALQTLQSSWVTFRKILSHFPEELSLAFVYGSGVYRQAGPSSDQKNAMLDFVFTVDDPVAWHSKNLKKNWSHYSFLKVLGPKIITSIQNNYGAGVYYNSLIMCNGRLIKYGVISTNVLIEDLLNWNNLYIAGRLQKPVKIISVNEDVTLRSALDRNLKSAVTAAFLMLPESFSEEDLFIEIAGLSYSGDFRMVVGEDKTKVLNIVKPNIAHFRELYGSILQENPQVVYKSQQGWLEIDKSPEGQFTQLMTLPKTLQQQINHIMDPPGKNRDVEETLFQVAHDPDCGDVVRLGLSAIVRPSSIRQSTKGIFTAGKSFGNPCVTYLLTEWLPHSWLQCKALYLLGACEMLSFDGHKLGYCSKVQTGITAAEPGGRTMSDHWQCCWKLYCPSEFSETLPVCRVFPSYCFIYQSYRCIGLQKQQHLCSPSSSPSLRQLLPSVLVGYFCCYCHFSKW
UniProt Q8TC07, sequence (Q8TC07 whole entry, looked up): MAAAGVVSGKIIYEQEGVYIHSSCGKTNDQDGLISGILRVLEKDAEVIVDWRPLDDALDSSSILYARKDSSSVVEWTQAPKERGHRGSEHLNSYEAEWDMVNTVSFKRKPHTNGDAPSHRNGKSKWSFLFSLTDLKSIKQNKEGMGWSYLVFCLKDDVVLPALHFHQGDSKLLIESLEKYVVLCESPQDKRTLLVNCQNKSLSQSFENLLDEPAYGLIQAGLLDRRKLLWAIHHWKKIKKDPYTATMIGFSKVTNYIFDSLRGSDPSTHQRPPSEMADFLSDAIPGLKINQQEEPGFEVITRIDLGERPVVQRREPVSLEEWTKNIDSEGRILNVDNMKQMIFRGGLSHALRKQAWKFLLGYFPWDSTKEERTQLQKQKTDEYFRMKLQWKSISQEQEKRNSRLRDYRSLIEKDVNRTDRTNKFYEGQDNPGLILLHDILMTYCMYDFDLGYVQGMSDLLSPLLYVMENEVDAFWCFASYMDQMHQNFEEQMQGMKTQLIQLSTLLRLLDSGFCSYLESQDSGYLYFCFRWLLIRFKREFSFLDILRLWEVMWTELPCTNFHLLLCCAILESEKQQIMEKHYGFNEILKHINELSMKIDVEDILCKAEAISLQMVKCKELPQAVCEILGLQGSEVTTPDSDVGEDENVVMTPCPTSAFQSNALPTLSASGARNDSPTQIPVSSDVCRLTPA
UniProt Q13242, sequence (Q13242 whole entry, looked up): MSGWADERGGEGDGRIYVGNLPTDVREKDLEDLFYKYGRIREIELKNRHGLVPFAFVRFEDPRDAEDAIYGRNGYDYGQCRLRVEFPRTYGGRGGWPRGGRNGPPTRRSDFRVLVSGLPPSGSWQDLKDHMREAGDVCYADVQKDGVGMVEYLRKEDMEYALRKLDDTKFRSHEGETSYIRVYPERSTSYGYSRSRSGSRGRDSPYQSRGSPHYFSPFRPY
UniProt P51692, sequence (P51692 whole entry, looked up): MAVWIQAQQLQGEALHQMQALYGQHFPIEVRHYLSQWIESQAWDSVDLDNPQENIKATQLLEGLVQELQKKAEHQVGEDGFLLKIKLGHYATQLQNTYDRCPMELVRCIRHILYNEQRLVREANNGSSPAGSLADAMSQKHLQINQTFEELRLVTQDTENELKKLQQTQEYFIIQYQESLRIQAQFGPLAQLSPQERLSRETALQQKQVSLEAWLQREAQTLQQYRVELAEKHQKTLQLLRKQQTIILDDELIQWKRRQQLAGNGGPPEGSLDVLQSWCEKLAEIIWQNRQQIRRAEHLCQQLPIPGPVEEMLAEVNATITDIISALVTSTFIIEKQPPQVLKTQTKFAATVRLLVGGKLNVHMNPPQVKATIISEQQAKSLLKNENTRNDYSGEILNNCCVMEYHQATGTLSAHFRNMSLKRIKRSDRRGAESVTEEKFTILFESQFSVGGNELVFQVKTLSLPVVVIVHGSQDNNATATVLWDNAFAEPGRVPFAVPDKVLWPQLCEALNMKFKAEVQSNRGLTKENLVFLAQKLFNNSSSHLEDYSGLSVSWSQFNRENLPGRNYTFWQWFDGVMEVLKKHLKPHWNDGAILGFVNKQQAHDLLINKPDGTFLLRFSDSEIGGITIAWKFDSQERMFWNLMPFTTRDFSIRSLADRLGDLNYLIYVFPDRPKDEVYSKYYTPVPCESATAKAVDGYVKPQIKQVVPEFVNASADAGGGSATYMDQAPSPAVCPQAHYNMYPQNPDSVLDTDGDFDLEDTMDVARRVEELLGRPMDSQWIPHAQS
UniProt Q15582, sequence (Q15582 whole entry, looked up): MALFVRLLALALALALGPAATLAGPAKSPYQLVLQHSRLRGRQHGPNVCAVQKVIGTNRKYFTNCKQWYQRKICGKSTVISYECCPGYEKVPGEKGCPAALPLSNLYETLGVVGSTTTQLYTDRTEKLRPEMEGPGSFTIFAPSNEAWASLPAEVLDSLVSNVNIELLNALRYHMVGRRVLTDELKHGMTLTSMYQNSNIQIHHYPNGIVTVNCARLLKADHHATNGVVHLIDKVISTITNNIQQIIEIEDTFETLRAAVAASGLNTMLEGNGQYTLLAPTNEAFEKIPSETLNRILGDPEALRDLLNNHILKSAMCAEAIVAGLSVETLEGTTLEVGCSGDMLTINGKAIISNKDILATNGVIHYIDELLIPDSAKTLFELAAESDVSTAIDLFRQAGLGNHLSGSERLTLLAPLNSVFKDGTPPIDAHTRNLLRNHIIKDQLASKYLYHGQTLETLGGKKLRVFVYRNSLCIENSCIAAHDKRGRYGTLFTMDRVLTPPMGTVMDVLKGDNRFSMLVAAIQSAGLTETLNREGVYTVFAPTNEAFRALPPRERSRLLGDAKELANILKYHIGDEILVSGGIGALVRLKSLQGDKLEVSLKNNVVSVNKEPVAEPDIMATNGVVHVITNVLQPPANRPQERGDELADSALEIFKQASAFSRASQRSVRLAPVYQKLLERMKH
UniProt O95149, sequence (O95149 whole entry, looked up): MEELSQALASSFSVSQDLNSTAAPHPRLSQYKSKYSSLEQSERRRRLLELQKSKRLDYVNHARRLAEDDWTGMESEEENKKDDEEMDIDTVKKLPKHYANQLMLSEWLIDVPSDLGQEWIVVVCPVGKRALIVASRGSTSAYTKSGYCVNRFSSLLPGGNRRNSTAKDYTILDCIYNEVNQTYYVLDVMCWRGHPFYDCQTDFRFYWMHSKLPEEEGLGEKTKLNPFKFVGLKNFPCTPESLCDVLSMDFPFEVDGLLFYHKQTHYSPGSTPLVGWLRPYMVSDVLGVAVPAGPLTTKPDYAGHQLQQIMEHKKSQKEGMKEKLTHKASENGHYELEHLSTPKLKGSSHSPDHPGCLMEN
UniProt P42229, sequence (P42229 whole entry, looked up): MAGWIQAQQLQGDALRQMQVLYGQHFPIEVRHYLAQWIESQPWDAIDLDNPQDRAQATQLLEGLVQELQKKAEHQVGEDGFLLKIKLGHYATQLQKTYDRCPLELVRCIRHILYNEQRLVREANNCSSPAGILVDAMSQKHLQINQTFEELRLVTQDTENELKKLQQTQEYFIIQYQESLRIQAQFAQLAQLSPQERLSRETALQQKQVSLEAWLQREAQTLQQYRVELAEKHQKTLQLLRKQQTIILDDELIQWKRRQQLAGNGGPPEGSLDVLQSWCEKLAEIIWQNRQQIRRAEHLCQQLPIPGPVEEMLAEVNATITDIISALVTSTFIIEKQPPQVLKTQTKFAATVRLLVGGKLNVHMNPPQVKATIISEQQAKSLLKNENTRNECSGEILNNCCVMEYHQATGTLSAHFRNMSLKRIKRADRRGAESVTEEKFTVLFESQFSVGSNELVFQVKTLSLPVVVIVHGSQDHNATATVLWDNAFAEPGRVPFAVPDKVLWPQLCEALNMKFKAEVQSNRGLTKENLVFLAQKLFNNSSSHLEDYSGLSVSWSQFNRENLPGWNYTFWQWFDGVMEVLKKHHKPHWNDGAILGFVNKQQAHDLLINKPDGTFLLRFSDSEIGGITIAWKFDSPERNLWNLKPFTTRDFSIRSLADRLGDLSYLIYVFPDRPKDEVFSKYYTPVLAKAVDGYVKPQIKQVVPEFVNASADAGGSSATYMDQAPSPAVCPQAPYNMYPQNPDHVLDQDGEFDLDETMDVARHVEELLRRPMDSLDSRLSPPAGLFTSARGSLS
UniProt O75663, sequence (O75663 whole entry, looked up): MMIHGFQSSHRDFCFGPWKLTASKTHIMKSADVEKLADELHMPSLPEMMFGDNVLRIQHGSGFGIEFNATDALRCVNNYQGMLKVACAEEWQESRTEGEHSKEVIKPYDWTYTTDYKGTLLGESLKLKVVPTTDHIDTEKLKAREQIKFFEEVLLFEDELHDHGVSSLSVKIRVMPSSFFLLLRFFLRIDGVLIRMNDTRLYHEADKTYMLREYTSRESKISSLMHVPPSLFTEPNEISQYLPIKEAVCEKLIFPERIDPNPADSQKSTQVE
UniProt Q9Y5M8, sequence (Q9Y5M8 whole entry, looked up): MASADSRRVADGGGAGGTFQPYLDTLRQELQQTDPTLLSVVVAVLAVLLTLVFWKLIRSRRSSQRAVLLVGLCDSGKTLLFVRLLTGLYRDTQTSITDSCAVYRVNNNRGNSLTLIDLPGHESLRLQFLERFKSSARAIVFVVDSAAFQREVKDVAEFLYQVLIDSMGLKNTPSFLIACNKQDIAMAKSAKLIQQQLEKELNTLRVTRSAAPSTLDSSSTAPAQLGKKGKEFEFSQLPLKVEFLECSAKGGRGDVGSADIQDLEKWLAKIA

Target	log2 fold change (erlotinib)	log2 fold change [1]	log2 fold change [2]	log2 fold change [3]	log2 fold change [4]	log2 fold change [5]	log2 fold change [6]	log2 fold change [7]	log2 fold change [8]	log2 fold change [9]
STK39 (UniProt Q9UEW8)	0.064 (inactive)	0.07 (inactive)	0.038 (inactive)	-0.096 (inactive)	0.035 (inactive)	0.06 (inactive)	0.034 (inactive)	0.019 (inactive)	0.014 (inactive)	-0.025 (inactive)
SPECC1 (UniProt Q5M775)	0.044 (inactive)	-0.002 (inactive)	0.022 (inactive)	0 (inactive)	0.056 (inactive)	0.02 (inactive)	-0.208 (inactive)	-0.023 (inactive)	0.026 (inactive)	0.012 (inactive)
STAT5A (UniProt P42229)	0.033 (inactive)	0.173 (inactive)	0.035 (inactive)	0.048 (inactive)	0.083 (inactive)	0.01 (inactive)	0.06 (inactive)	-0.026 (inactive)	-0.077 (inactive)	-0.028 (inactive)
TAF9 (UniProt Q16594)	-0.007 (inactive)	-0.003 (inactive)	-0.036 (inactive)	0.014 (inactive)	-0.027 (inactive)	0.019 (inactive)	-0.04 (inactive)	-0.032 (inactive)	-0.024 (inactive)	0.02 (inactive)
STAT5B (UniProt P51692)	0.027 (inactive)	-0.148 (inactive)	0.035 (inactive)	0.071 (inactive)	0.028 (inactive)	-0.013 (inactive)	-0.007 (inactive)	-0.061 (inactive)	-0.077 (inactive)	-0.013 (inactive)
SRPRB (UniProt Q9Y5M8)	-0.015 (inactive)	0.106 (inactive)	0.122 (inactive)	-0.018 (inactive)	0.045 (inactive)	-0.036 (inactive)	0.089 (inactive)	0.024 (inactive)	-0.006 (inactive)	0.017 (inactive)
TBC1D15 isoform 3 (UniProt Q8TC07)	-0.007 (inactive)	0.075 (inactive)	0.024 (inactive)	-0.029 (inactive)	0.059 (inactive)	0.067 (inactive)	0.029 (inactive)	-0.035 (inactive)	0.016 (inactive)	-0.048 (inactive)
SNUPN (UniProt O95149)	-0.091 (inactive)	0.032 (inactive)	0.136 (inactive)	-0.019 (inactive)	0.069 (inactive)	0.037 (inactive)	-0.085 (inactive)	-0.053 (inactive)	0.024 (inactive)	-0.061 (inactive)
STAT6 (UniProt P42226)	0.082 (inactive)	0.061 (inactive)	0.12 (inactive)	0.018 (inactive)	0.022 (inactive)	-0.032 (inactive)	0.025 (inactive)	-0.026 (inactive)	-0.063 (inactive)	0.04 (inactive)
TIPRL (UniProt O75663)	0.055 (inactive)	0.097 (inactive)	0.031 (inactive)	0.009 (inactive)	0.049 (inactive)	0.036 (inactive)	-0.002 (inactive)	0.03 (inactive)	0.021 (inactive)	-0.041 (inactive)
SUCLA2 (UniProt Q9P2R7)	0.024 (inactive)	0.016 (inactive)	0.072 (inactive)	-0.031 (inactive)	0.049 (inactive)	-0.018 (inactive)	0.037 (inactive)	-0.019 (inactive)	0.004 (inactive)	-0.01 (inactive)
TBC1D20 isoform 3 (UniProt Q96BZ9)	0.022 (inactive)	0.195 (inactive)	0.094 (inactive)	0.083 (inactive)	0.047 (inactive)	-0.015 (inactive)	-0.048 (inactive)	-0.048 (inactive)	–	–
THYN1 (UniProt Q9P016)	-0.061 (inactive)	0.007 (inactive)	-0.041 (inactive)	0.125 (inactive)	0 (inactive)	0.006 (inactive)	-0.032 (inactive)	0.145 (inactive)	-0.002 (inactive)	-0.037 (inactive)
SLIRP (UniProt Q9GZT3)	0.019 (inactive)	0.205 (inactive)	0.27 (inactive)	-0.014 (inactive)	0.067 (inactive)	0.093 (inactive)	0.023 (inactive)	-0.187 (inactive)	-0.013 (inactive)	-0.028 (inactive)
TAMM41 isoform 3 (UniProt Q96BW9)	0.047 (inactive)	0.03 (inactive)	0.058 (inactive)	-0.007 (inactive)	0.061 (inactive)	0.009 (inactive)	0.045 (inactive)	0.007 (inactive)	-0.007 (inactive)	0.056 (inactive)
SMARCA4 (UniProt P51532)	0.02 (inactive)	0.073 (inactive)	0.032 (inactive)	0.102 (inactive)	0.035 (inactive)	-0.001 (inactive)	-0.096 (inactive)	-0.124 (inactive)	–	–
SRRM2 (UniProt Q9UQ35)	0.067 (inactive)	0.095 (inactive)	-0.136 (inactive)	0.07 (inactive)	-0.123 (inactive)	0.014 (inactive)	-0.044 (inactive)	-0.073 (inactive)	-0.061 (inactive)	-0.128 (inactive)
ST6GAL1 (UniProt P15907)	0.053 (inactive)	0.006 (inactive)	0.017 (inactive)	0.022 (inactive)	-0.033 (inactive)	-0.009 (inactive)	0.064 (inactive)	0.048 (inactive)	-0.064 (inactive)	0.041 (inactive)
STARD9 (UniProt Q9P2P6)	0.026 (inactive)	0.117 (inactive)	-0.089 (inactive)	0.119 (inactive)	0.06 (inactive)	0 (inactive)	-0.131 (inactive)	0.005 (inactive)	-0.003 (inactive)	-0.099 (inactive)
SLC38A2 (UniProt Q96QD8)	-0.093 (inactive)	0.075 (inactive)	0.01 (inactive)	0.003 (inactive)	-0.039 (inactive)	0.093 (inactive)	0.055 (inactive)	0 (inactive)	-0.009 (inactive)	0.048 (inactive)
SRSF9 (UniProt Q13242)	-0.084 (inactive)	-0.4 (inactive)	-0.721 (active)	0.138 (inactive)	-0.211 (inactive)	0.052 (inactive)	-0.087 (inactive)	-0.229 (inactive)	–	–
TBC1D9B (UniProt Q66K14)	0.07 (inactive)	0.001 (inactive)	-0.087 (inactive)	0.072 (inactive)	0.151 (inactive)	-0.092 (inactive)	-0.011 (inactive)	0.021 (inactive)	-0.055 (inactive)	-0.058 (inactive)
SUCLG1 (UniProt P53597)	0.033 (inactive)	0.027 (inactive)	0.052 (inactive)	-0.004 (inactive)	0.012 (inactive)	-0.017 (inactive)	0.061 (inactive)	-0.017 (inactive)	0.021 (inactive)	0.034 (inactive)
TGFBI (UniProt Q15582)	0.003 (inactive)	-0.018 (inactive)	0.054 (inactive)	0.009 (inactive)	0.132 (inactive)	0.034 (inactive)	0.009 (inactive)	-0.133 (inactive)	-0.037 (inactive)	0.029 (inactive)
TJP1 (UniProt Q07157)	0.095 (inactive)	0.072 (inactive)	0.022 (inactive)	-0.015 (inactive)	0.013 (inactive)	-0.135 (inactive)	0.003 (inactive)	-0.029 (inactive)	-0.03 (inactive)	-0.035 (inactive)
SLC25A39 (UniProt Q9BZJ4)	-0.072 (inactive)	-0.217 (inactive)	0.038 (inactive)	0.062 (inactive)	0.193 (inactive)	0.118 (inactive)	-0.042 (inactive)	-0.046 (inactive)	-0.186 (inactive)	0.112 (inactive)
SLC38A9 (UniProt Q8NBW4)	0.008 (inactive)	-0.023 (inactive)	-0.018 (inactive)	0.02 (inactive)	0.046 (inactive)	0.063 (inactive)	-0.071 (inactive)	-0.011 (inactive)	-0.042 (inactive)	0.055 (inactive)
STXBP5 (UniProt Q5T5C0)	0.028 (inactive)	0.039 (inactive)	0.097 (inactive)	0.018 (inactive)	0.094 (inactive)	0.026 (inactive)	0.036 (inactive)	-0.015 (inactive)	-0.014 (inactive)	0.011 (inactive)
